Measured values: ChEMBL document CHEMBL3988442, “University of Dundee, Small-Polar-MMV Screening Library” (2021)
For part of these data: Entries with a potency or affinity are not part of this list.

Legend:
Design in all cases: scale not given: direction of the effect not stated beside the values
[1] = target: Protein translocase subunit SecA (Escherichia coli (strain K12)) (UniProt P10408); assay: Assay to Identify E. coli SecA ATPase Inhibitors; type: functional; conditions: 30 µM
[2] = target: T1, Ubiquitin-activating enzyme e1, putative (Leishmania donovani (strain BPK282A1)) (UniProt E9BSI1); assay: Leishmania donovani Ubiquitin Activating Enzyme (LdE1); type: functional; conditions: 30 µM
T1 sequence (whole entry): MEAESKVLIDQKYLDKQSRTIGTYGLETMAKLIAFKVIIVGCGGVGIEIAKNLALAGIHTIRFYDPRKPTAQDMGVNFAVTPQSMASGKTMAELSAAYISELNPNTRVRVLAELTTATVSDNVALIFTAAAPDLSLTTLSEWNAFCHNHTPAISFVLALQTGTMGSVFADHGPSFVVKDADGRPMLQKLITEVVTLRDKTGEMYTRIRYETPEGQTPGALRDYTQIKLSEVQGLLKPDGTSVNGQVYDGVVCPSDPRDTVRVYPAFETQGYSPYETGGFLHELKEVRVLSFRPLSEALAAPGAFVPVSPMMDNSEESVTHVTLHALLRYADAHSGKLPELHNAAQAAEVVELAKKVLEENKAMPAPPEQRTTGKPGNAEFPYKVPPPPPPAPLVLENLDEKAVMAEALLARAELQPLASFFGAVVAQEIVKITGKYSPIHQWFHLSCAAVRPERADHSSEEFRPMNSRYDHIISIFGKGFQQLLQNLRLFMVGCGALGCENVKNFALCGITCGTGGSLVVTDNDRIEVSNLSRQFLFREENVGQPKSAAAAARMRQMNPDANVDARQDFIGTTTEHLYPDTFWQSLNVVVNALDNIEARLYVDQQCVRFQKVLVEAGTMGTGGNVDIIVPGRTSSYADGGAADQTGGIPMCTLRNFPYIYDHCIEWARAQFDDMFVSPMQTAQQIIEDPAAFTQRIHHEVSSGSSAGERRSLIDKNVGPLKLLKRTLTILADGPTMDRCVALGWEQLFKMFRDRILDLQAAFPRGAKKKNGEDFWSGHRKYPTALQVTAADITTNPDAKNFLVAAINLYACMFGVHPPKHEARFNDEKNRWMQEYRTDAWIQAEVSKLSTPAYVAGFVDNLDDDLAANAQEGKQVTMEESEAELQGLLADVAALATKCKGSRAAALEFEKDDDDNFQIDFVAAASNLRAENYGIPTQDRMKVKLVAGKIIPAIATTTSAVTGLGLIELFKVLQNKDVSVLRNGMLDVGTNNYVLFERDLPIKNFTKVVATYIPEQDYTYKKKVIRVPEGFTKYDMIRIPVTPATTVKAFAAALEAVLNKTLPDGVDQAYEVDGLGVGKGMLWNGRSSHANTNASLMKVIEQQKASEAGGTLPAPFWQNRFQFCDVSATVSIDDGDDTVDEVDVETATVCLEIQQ

[3] = target: T2, Aspartate--tRNA(Asp/Asn) ligase (Mycobacterium tuberculosis (strain ATCC 25618 / H37Rv)) (UniProt P9WFW3); assay: Assay for Asp RNA synthetase-1 from Mycobacterium tuberculosis; type: functional; conditions: 30 µM; further: in the data most compounds retested in dose-response had high values
T2 sequence (whole entry): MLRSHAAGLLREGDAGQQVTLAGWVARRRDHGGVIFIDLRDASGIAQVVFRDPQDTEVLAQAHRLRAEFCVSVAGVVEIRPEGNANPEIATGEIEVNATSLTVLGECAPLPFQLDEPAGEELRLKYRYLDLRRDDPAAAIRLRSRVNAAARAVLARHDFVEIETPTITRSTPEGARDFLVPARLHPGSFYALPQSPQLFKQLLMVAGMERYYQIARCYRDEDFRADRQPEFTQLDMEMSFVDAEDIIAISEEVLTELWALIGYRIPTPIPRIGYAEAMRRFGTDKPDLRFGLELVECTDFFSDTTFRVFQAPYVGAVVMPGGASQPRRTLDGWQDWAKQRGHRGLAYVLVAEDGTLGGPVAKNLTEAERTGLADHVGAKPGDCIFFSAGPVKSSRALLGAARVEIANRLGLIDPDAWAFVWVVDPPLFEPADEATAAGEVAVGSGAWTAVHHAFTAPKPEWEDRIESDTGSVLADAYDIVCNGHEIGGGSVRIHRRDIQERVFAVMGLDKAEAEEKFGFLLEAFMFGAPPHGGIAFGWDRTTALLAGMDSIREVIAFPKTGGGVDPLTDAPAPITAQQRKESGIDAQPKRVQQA

[4] = target: Sialic acid-binding Ig-like lectin 9 (Homo sapiens) (UniProt Q9Y336); assay: Hs-Siglec9 ALPHAscreen SOP 20170721; conditions: 10 µM
[5] = test system: Trypanosoma cruzi; assay: Trypanosoma cruzi phosphomannomutase and mannose-1-phosphate guanylyltransferase assay; type: functional; conditions: 10 µM
[6] = target: T3, Arginase-2, mitochondrial (Homo sapiens) (UniProt P78540); assay: in vitro enzyme assay to detect the production of urea directly proportional to the activity of Arginase II; type: functional; conditions: 33.3 µM; further: in the data most compounds retested in dose-response had high values
T3 sequence (whole entry): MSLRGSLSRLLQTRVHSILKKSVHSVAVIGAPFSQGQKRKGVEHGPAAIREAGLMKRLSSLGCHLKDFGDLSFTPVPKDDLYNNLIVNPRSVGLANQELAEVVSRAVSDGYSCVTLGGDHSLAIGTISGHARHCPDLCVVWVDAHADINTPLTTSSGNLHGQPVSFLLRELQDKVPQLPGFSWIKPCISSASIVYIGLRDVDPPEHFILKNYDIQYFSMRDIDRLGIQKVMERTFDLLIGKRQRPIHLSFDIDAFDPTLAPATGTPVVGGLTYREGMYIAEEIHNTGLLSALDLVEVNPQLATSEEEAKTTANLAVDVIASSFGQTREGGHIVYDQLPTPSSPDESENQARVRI

[7] = target: T4, Proteasome subunit beta (Trypanosoma cruzi) (UniProt O96673); assay: Trypanosoma cruzi proteasome chymotrypsin-like activity (TcProtChymo) assay.; further: in the data most compounds retested in dose-response had high values; type: functional; conditions: 9.37 µM
T4 sequence (whole entry): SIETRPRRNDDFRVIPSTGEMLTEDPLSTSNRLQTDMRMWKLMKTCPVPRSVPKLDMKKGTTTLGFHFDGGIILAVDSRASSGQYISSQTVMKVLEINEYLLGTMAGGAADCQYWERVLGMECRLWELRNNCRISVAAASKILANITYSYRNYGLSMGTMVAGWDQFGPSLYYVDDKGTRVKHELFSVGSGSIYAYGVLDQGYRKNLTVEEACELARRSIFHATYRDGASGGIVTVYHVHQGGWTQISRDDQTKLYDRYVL

[8] = organism: Homo sapiens; assay: To identify inhibition of the IFN signalling (Jak-Stat) pathway via expression of an eGFP reporter gene under the control of an IFN-stimulated response element (ISRE) containing MxA promoter.; type: functional; conditions: 30 µM
[9] = target: Shiga toxin 2 (Escherichia coli O157:H7) (UniProt P09385+P09386); assay: E. coli 0.157:H7 Shiga Toxin SOP - stx2 screening assay; type: functional; conditions: 30 µM
[10] = target: T5, Tyrosyl-tRNA synthetase, putative (Trypanosoma cruzi (strain CL Brener)) (UniProt Q4DSP6); assay: Trypanosoma cruzi tyrosyl tRNA synthetase (TcYRS) _High Tyrosine SOP; type: functional; conditions: 30 µM; further: in the data most compounds retested in dose-response had high values
T5 sequence (whole entry): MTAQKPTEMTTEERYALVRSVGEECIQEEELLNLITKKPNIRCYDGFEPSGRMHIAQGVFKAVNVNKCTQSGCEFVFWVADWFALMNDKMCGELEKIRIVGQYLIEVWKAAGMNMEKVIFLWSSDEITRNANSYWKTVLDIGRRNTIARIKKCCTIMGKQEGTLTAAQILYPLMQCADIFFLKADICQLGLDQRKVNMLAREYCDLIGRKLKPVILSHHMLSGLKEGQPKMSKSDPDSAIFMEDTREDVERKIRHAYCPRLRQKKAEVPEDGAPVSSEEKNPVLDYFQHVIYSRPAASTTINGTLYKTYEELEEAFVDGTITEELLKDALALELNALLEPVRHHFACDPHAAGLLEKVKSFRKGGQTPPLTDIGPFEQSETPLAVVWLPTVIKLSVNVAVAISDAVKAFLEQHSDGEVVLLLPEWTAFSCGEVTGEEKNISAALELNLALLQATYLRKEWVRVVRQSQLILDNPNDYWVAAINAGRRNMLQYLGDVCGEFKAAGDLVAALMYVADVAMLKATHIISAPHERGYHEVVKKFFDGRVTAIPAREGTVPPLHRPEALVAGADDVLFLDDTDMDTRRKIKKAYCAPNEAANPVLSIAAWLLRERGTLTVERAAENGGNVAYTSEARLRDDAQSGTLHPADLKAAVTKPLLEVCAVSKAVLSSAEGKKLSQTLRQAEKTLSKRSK

[11] = target: T5, Tyrosyl-tRNA synthetase, putative (Trypanosoma cruzi (strain CL Brener)); assay: Trypanosoma cruzi tyrosyl tRNA synthetase (TcYRS) SOP; type: functional; conditions: 30 µM
[12] = target: Chromo domain-containing protein 1 (Saccharomyces cerevisiae (strain ATCC 204508 / S288c) (Baker's yeast)) (UniProt P32657); assay: ScCHD-1 Enzyme Inhibition Assay; type: functional; conditions: 30 µM; further: in the data most compounds retested in dose-response had high values
[13] = target: AMP-activated protein kinase, AMPK (Homo sapiens) (UniProt P54646+O43741+P54619+Q9UGJ0+Q9Y478+Q13131+Q9UGI9); assay: AMP-dependent Kinase enzyme assay. An in vitro enzyme assay that detects ADP turnover that is directly proportional to AMPK activity. This uses naive AMPK that is activated during the assay with MK-8722; type: functional; conditions: 30 µM

Chain of Chromo domain-containing protein 1 (Saccharomyces cerevisiae (strain ATCC 204508 / S288c) (Baker's yeast)) (P32657 whole entry, the tested form may be a part): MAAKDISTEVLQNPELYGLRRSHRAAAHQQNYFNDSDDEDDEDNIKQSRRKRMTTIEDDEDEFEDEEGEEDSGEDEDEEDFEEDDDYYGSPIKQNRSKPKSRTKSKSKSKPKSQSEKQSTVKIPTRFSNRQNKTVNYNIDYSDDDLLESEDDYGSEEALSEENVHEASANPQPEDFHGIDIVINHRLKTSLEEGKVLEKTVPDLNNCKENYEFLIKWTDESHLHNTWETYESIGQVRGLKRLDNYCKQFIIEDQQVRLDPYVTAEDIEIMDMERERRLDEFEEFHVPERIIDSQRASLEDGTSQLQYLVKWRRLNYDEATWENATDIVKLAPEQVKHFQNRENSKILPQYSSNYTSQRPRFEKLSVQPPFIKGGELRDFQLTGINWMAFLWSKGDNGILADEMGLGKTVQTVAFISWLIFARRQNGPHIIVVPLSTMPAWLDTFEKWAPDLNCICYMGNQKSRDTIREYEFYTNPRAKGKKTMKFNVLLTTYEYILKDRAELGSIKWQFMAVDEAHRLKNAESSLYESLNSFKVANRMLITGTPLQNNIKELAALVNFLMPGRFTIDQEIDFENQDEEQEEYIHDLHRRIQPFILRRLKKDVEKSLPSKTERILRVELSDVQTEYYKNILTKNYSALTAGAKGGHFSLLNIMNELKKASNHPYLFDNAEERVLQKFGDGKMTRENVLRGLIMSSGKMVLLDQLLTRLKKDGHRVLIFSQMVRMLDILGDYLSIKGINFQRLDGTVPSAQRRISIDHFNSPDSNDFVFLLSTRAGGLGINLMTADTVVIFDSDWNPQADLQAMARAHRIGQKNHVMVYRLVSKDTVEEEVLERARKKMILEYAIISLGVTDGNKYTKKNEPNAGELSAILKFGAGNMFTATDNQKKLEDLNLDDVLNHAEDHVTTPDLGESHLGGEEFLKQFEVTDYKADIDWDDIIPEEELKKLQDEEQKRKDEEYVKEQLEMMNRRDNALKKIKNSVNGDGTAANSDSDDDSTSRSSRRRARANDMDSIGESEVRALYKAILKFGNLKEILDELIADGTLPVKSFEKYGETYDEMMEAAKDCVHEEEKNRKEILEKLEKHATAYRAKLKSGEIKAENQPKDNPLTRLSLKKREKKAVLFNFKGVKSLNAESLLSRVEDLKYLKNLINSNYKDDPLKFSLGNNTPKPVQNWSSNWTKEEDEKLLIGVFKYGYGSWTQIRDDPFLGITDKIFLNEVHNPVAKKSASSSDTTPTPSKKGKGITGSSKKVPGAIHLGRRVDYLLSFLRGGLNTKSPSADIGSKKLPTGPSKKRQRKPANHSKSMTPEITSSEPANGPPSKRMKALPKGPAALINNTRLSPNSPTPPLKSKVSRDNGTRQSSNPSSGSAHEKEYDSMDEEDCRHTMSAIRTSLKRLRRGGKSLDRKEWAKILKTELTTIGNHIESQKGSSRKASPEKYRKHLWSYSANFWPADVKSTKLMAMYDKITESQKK
Chain of Sialic acid-binding Ig-like lectin 9 (Homo sapiens) (Q9Y336 whole entry): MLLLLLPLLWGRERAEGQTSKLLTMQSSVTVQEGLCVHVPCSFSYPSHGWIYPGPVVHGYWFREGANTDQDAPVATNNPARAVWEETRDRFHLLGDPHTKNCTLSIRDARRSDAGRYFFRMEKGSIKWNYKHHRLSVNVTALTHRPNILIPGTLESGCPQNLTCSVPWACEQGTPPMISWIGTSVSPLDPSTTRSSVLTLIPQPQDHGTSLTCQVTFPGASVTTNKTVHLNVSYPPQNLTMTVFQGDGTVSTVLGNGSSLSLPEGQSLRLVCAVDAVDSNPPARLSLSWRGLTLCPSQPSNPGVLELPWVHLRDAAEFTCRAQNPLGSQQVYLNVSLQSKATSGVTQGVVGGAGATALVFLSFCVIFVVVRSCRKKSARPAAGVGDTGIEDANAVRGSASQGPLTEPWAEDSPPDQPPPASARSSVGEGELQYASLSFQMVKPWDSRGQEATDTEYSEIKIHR
Chain of Protein translocase subunit SecA (Escherichia coli (strain K12)) (P10408 whole entry): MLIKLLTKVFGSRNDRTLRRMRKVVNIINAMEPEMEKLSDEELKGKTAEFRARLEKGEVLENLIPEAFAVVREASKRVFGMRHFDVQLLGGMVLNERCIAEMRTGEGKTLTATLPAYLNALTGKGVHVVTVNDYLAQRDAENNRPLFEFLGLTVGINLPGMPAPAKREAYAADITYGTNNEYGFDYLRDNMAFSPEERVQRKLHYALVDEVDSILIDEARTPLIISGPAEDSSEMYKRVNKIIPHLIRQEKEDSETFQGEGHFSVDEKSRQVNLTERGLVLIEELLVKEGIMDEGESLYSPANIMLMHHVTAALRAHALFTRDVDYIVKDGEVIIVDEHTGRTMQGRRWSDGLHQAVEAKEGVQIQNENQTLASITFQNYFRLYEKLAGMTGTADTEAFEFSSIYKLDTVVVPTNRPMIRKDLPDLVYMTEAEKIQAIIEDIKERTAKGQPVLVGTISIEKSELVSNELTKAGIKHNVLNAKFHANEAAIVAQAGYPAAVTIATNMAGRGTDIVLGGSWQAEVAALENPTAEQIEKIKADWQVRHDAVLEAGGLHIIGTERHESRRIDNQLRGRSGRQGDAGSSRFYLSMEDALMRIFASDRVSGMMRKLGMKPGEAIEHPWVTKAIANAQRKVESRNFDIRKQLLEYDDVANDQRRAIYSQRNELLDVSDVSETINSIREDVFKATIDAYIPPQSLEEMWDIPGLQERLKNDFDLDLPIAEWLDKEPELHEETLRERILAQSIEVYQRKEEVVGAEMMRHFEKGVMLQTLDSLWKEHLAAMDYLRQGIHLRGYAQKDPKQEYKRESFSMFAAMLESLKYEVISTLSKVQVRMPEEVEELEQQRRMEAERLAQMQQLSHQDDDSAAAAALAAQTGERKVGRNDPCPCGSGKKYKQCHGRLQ

SMILES | Percent Effect [1] [%] | Percent Effect [2] [%] | Percent Effect [3] [%] | Percent Effect [4] [%] | Percent Effect [5] [%] | Percent Effect [6] [%] | Percent Effect [7] [%] | Percent Effect [8] [%] | Percent Effect [9] [%] | Percent Effect [10] [%] | Percent Effect [11] [%] | Percent Effect [12] [%] | Percent Effect [13] [%]
O=C(Nc1cccnc1)[C@@H]1C[C@H]2OCC[C@H]2N(Cc2ccsc2)C1 | -6.23 | 9.09 | -1.88 | 6.98 | 0.487 | -0.81 | 13.7 | 0.767 | -6.35 | 4.74 | 10.3 | -2.28 | –
O=C1CC2(CCCNC2)C(=O)N1Cc1ccccc1 (stereo not given) | -1.32 | -16.9 | 1.23 | -1.16 | -6.57 | 0.457 | 16.4 | 15 | 2.48 | 2.9 | 0 | -9.23 | –
CSc1nccc(N2CCN(C)C3(CCNC(=O)CC3)C2)n1 (stereo not given) | -5.63 | 8 | -0.126 | 2.82 | -1.66 | 5.73 | 12.6 | -2.91 | – | 3.83 | 13.6 | -6.95 | -1.22
COCC1CC2(CCN(Cc3ccccn3)CC2)CN1C(C)C (stereo not given) | -6.44 | 6.49 | 4.1 | 6.75 | 7.11 | -8.1 | 7.5 | 2.62 | -1.31 | 3.68 | 12.8 | 2.02 | –
c1ccc(N2CCCC3(CCN(Cc4nccs4)C3)C2)nc1 (stereo not given) | -1.98 | 14.3 | -1.46 | 3.73 | 0.75 | -5.94 | 18.4 | 4.2 | 7.26 | 10.6 | 20 | -11.5 | –
Cc1cc(CN2CC[C@H]3C[C@H](C(=O)N(C)C)O[C@@H]3C2)no1 | -4.45 | 3.9 | -0.0763 | 14.4 | 5.36 | 12.6 | 13.3 | -6.77 | -6.84 | 2.63 | -5.13 | 20.4 | –
CC[C@H]1NCCC[C@]12CCC(=O)N2Cc1ccncc1 | -3.12 | 11.7 | 0.865 | 1.31 | 0 | 1.37 | -0.772 | -15 | -6.09 | 5.8 | 15 | -0.792 | –
O=C1N(Cc2cccnc2)CCC12CCCNC2 (stereo not given) | -3.76 | 16.9 | 2.62 | -3.98 | -3.19 | 0.913 | 20 | 34 | 7.06 | 1.93 | 2.5 | -10.7 | –
CC(=O)N1CCN(Cc2ccccn2)CC2(CC(=O)N(C)C2)C1 (stereo not given) | -0.0517 | -29.9 | -4.78 | 4 | 0.938 | -1.37 | 3.35 | -20.2 | 2.99 | 6.76 | 7.5 | -1.54 | –
NC(=O)CN1CCCN(C(=O)Cc2ccc3ccccc3c2)CC1 | -7.48 | 0 | 2.66 | 1.74 | -13.2 | -6.21 | 0.594 | 24.3 | -25.4 | -0.526 | -5.13 | -8.56 | –
